High-throughput results deposited in PubChem BioAssay by several laboratories.
The list is not random: actives were taken first. Their share in the collection is about 3.7%.
Autofluor counter: compound fluorescence in toxin protease inhibitor counterscreen. fluorescence intensity (concentration not given with the values). actives 3.1% (n = 360,000). compound autofluorescence counterscreen, microsphere flow cytometry; hits give high values; in the data active = fluorescence intensity above about 16000; inconclusive = no clear call, values can overlap the other calls
MazF activator: MazEF (E. coli) toxin RNase activation | P0AE70 | activation, % at 20 µM | actives 0.32% (n = 350,000) | FAM/BHQ RNA-DNA oligo cleavage fluorescence, 5 h; in the data active = activation above about 50%
BoNT F protease: BoNT F light chain protease inhibition; Multiplex microsphere protease cleavage assay, flow cytometry; inhibition, % at 10 µM; actives 0.22% (n = 360,000); AID 588497; in the data active = inhibition above about 35%, passing the limit was not always enough; inconclusive = no clear call, values can overlap the other calls; also: plate controls were buffer without enzyme for full effect and enzyme alone for no effect
Anthrax LF prot: inhibitors of Bacillus anthracis lethal factor protease. inhibition, % at 10 µM. multiplex microsphere protease cleavage assay, LF. actives 0.12% (n = 360,000). P15917; also: plate controls were buffer without enzyme for full effect and enzyme alone for no effect
Target sequence (P15917 whole entry, looked up): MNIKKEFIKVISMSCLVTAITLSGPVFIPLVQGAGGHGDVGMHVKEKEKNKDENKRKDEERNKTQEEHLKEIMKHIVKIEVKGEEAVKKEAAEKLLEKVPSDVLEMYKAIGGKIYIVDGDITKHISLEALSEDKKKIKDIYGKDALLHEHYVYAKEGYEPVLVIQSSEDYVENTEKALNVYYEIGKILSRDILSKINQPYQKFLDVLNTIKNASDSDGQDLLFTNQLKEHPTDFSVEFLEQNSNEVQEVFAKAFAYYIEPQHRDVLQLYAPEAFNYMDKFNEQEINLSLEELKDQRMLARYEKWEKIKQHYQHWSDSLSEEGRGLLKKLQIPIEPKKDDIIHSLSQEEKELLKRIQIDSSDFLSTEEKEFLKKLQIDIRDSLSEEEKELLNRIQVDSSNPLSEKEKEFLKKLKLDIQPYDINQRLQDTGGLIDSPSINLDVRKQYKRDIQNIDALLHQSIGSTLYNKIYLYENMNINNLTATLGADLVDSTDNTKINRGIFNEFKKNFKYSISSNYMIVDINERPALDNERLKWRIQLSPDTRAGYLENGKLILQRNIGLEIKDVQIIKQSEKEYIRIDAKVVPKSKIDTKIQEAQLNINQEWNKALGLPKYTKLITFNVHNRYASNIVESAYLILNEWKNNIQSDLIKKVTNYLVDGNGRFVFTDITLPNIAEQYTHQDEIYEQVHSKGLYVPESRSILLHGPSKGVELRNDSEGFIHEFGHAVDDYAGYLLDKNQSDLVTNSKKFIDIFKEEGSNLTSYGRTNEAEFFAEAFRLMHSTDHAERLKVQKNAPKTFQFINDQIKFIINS
BoNT A protease: BoNT A light chain protease inhibition; multiplex microsphere protease substrate cleavage, flow cytometry; inhibition, % at 10 µM; actives 0.17% (n = 360,000); also: plate controls were buffer without enzyme for full effect and enzyme alone for no effect
Numbers without * were called inactive; ? = inconclusive; . = no result shown. Rule as the data show it, unless noted: active = inhibition above about 30%; inconclusive = no clear call, values can overlap the other calls; inactive = below that.

SMILES | Autofluor counter | MazF activator | BoNT F protease | Anthrax LF prot | BoNT A protease
CSc1nsc(SC)c1NC(=O)OCc1ccccc1 | 10862 | 10 | -5 | -3 | 0
COC(=O)c1sccc1NC(=O)c1ccc(Br)s1 | 22720* | -7 | 0 | 2 | 0
Cc1cc(=O)oc2cc(OCC(=O)Nc3nnc(CC(C)C)s3)ccc12 | 4905 | 0 | 35* | 4 | 0
CCOc1ccc(CCN2C(=S)N([C@@H](Cc3ccc(O)cc3)CN3CCC[C@@H]3CN3C(=S)NC[C@@H]3CC(C)C)C[C@@H]2Cc2ccc(O)cc2)cc1 | 6502 | . | -12 | -11 | -1
COc1ccc(-c2nc3ccc(C)cn3c2Cc2ccsc2)cc1OC | 6121 | . | 1 | -6 | 1
CCOC(=O)N1CCC(NC(=O)c2cc(S(=O)(=O)N3CCOCC3)ccc2F)CC1 | 20906* | 6 | 0 | 1 | -1
CCCCN(C(=O)CN(C)CC(=O)Nc1cccc(OC)c1)c1c(N)n(CCCC)c(=O)[nH]c1=O | 5038 | -4 | -9 | -12 | -1
CCCCN1C(=O)/C(=C2/Sc3ccc(OC)cc3N2CC)SC1=S | 4339 | 71* | ? | -6 | 2
C=CCn1c(=O)/c(=C/c2ccc(O)cc2)s/c1=C(/C#N)c1nnc2n1CCCCC2 | 9229 | -198 | 15 | 0 | 2
CC1=C(C(=O)N(C(C)C)C(C)C)CC(CC(=O)NC(c2ccccc2)c2ccccc2)C(=O)N1CCCN1CCCC1=O (centres undefined) | 5404 | . | -3 | -7 | 0
Cn1nc(C(C)(C)C)cc1N1C(=O)CCC1(C)C(=O)Nc1ccc2ccccc2c1 (centres undefined) | 6115 | . | -3 | -2 | -1
COc1cc(C(F)(F)F)nc(-c2ccccn2)n1 | 4218 | -5 | -2 | 5 | -2
Cc1cccc2nc(=S)n(C(=O)c3ccco3)n12 | 15901 | 7 | 14 | -29 | 12
COCCNS(=O)(=O)c1ccc2c(c1)C(=O)c1cc(S(=O)(=O)NCCOC)ccc1-2 | 16158* | 0 | 1 | -3 | 1
CON=C1CCN(c2ncc(C(F)(F)F)cc2Cl)CC1 | 19907* | -8 | 1 | 1 | ?
COc1cc(/C=C2\SC(N)=NC2=O)cc(OC)c1 | 3246 | -2 | 28 | -6 | -2
Cc1nn(C(=O)CCC(=O)NCc2ccc(OC(C)C)cc2)c2ccccc12 | 4434 | 15 | -1 | -1 | 0
CNc1c(NS(=O)(=O)c2ccc(C3CCCCC3)cc2)c(=O)oc2ccccc12 | 3508 | -3 | 4 | 10 | 2
COc1cc2c(cc1OC)C1(NCC2)C(=O)Nc2ccccc21 (centres undefined) | 16750* | -13 | -5 | 0 | -2
O=C(COC(=O)c1ccc(F)cc1Cl)NC(=O)NC1CCCC1 | 7782 | -3 | 3 | 1 | 1
Cc1cc(OCc2nn[nH]n2)c2c3c(c(=O)oc2c1)CCC3 | 19295* | 0 | 6 | -3 | 3
COC(=O)c1c[nH]c2c1-c1cc(C(=O)OCc3ccccc3)n(S(=O)(=O)c3ccc(C)cc3)c1C(=O)C2=O | 3455 | 75* | -5 | 0 | 0
O=C(Nc1cnc2sccn2c1=O)c1ccc(Cl)cc1Cl | 22211* | 23 | 2 | 0 | 0
Cc1cc(NC(=O)C(Cl)c2ccccc2)no1 (centres undefined) | . | 3 | . | . | .
O=S(=O)(c1cccc2ccccc12)N1CCC2CC1c1cc(Cl)ccc12 (centres undefined) | 4135 | -8 | -3 | -8 | 0
SMILES | Autofluor counter | MazF activator | BoNT F protease | Anthrax LF prot | BoNT A protease
O=c1cc(-c2cccs2)oc2ccc(Cl)cc12 | 22409* | 4 | 0 | -1 | -1
Cc1ccc(C)c(CSC2=NN3CCCC(=O)N=C3S2)c1 | 3765 | -7 | 3 | -1 | 0
CCC(=O)NCc1c(Cl)cccc1-n1cccc1 | 19934* | -1 | 10 | -11 | 6
CCC12CSc3nc(Cl)ccc3N1C(=O)C(=O)N2C (centres undefined) | 3598 | 0 | 40* | ? | 2
CS(=O)(=O)N1CCC(C(=O)Nc2cccc(Cl)c2Cl)CC1 | . | 3 | . | . | .
CC(C)(CNC(=O)CNC(=O)c1ccccc1F)N1CCOCC1 | 8444 | 6 | 2 | -6 | 3
COc1cccc(N(C(=O)Cn2nnc(-c3cccs3)n2)C(C(=O)NC2CCCCC2)c2ccncc2)c1 (centres undefined) | 10060 | 5 | 6 | -9 | -2
CCO/C(=C/c1sc2ccc(OC)cc2[n+]1CCCS(=O)(=O)[O-])CC | 6051 | -5 | -9 | -8 | 0
CC1CCCC(NC(=O)c2ccc3c(c2)NC(=O)CS3)C1C (centres undefined) | 5875 | 3 | -2 | 0 | 0
Cc1ccc(C(=O)NC2CC(C)(C)NC(C)(C)C2)cc1S(=O)(=O)N1CCOCC1 | 4803 | -4 | 5 | 9 | 1
Cc1ccc(S(=O)(=O)N2CCC(C(=O)NCCCN3CCCCCC3)CC2)cc1 | 24422* | 8 | -10 | -2 | 2
c1ccc(-c2nc3ccccc3nc2-c2ccccn2)nc1 | 22188* | -6 | 3 | 0 | 2
Cc1nc(N2CCc3ccccc3C2)[nH]c(=O)c1Cc1ccccc1 | 4742 | -4 | 1 | 3 | -1
Cc1cc(C)c(C#N)c(SCC(=O)c2cccs2)n1 | 22840* | 109* | -1 | 4 | ?
c1ccc(-c2nnnn2-c2ccccc2)cc1 | 4056 | 4 | -3 | -3 | -2
COc1ccc(CCNC(=O)c2noc3c2CCCC3)cc1OC | 21948* | -12 | 0 | 2 | 2
CCOC(=O)c1sc2cc([N+](=O)[O-])cc(SCC(C)C)c2c1N | 20038* | 17 | 18 | 21 | 32*
Cc1cc(C)c2nc(SCC(=O)N3CC(=O)Nc4ccccc43)c(C#N)cc2c1 | 7319 | -23 | 0 | -1 | 0
CC(C)(C)c1ccc(C(=O)N2CCC2(C)C(=O)Nc2cccc(C#N)c2)cc1 (centres undefined) | 4027 | . | 0 | 4 | 0
O=C(COc1ccc(S(=O)(=O)NC2CCCCC2)cc1)N1CCN(c2cccc(Cl)c2)CC1 | 22384* | 0 | 3 | -4 | -1
Cc1nnc(SCC(=O)c2ccc(S(=O)(=O)N3CCOCC3)cc2)n1-c1ccccc1 | 24041* | 7 | -6 | -2 | ?
Cc1ccc(/C=C2/CCc3c([nH]c4ccccc34)C2=O)cc1 | 23420* | -1 | 3 | 1 | 0
CCOc1ccc(-c2cc(CCCC(=O)NCCc3ccccc3)no2)cc1 | 3902 | 6 | 2 | -1 | 0
COCCOC(=O)c1c(C)n(C)c2ccc(OC(=O)N(C)C)cc12 | 22829* | -1 | -4 | 0 | -1
Cc1ccc(S(=O)(=O)Cc2ccc(C(=O)N3CCN(c4ccccn4)CC3)o2)cc1 | 5465 | 6 | 2 | -8 | 0
Cc1cc(C)cc(NC(=O)CN2C(=O)C3CC=CCC3C2=O)c1 (centres undefined) | 8948 | 3 | -5 | 1 | -4
COc1ccccc1N1CCN(Cc2c(F)cccc2Cl)CC1 | 21264* | 3 | -2 | -1 | -1
CC1CN(C(=O)c2ccc(C(=O)c3ccccc3)cc2)CC(C)O1 (centres undefined) | 7559 | 1 | -16 | -4 | 0
